Most compounds without a hit are left out; they make up all but 4.5% or so of the library.
hcDAF-12 act – H. contortus DAF-12 nuclear receptor activators, primary screen, cell-based, luminescence, HEK293, lit1-tk-luc reporter; HEK293 hcDAF-12 lit1-tk-luc reporter; 0% DMSO, 100% Δ7-dafachronic acid; activation, % at 6.8 µM; 370,000 compounds, 1.4% hits; AID 652067, 2013;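 active = activation above the mean of all tested compounds plus 3 SD, cut at about 5.5% in these data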;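 also: 100% = response to 3 µM Δ7-dafachronic acid high control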
DAX1 inh-1 – DAX1 (NR0B1) inhibitors on StAR promoter, primary screen, cell-based, luminescence, SF-1 (NR5A1), full-length DAX-1 | inhibition, % at 6.8 µM | HEK293T StAR-luciferase reporter, SF-1/DAX-1 repression relief | 370,000 compounds, 1.1% hits;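 active = inhibition above the mean over all tested compounds plus 3 SD, cut at about 3.6% in these data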;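 also: 0% = DAX-1 cells with DMSO and 100% = cells lacking DAX-1 with DMSO; higher inhibition means more luminescence from relief of DAX-1 repression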
FXN GAA850 act – FXN promoter activators, primary screen, cell-based, luciferase luminescence, HEK293 lucGAA850; HEK293 lucGAA850 FXN promoter luciferase reporter, 24 h; percent of 10 µM SAHA response; activation, % at 6 µM; 360,000 compounds, 0.56% hits; AID 540364, 2011;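 active = activation above the average of all compounds screened plus 3 SD, cutoff fixed separately per campaign, cut at about 7.5% in these data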;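 also: 0% = DMSO wells and 100% = 10 µM SAHA wells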
ssDAF12 agonist – S. stercoralis DAF-12 nuclear receptor activators, primary screen, cell-based, luminescence, HEK293, GRIP1 co-expression, lit1-tk-luc | HEK293 ssDAF-12/GRIP1 lit1-tk-luc reporter; % of 3 µM dafachronic acid response | activation, % at 6.8 µM | Nuclear hormone receptor DAF-12 (Strongyloides stercoralis) | 370,000 compounds, 1% hits;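 active = activation above the mean over all tested compounds plus 3 SD, cut at about 0.9% in these data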;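 also: 0% = DMSO-only wells and 100% = 3 µM delta7-dafachronic acid wells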
hgDAF-12 ag – H. glycines DAF-12 receptor agonists, primary screen, cell-based, luminescence, HEK293, GAL4 fusion, UAS-luciferase | Nuclear hormone receptor DAF-12 (Heterodera glycines), GAL4 fusion | HEK293 GAL4-hgDAF12 UAS-luciferase reporter, agonist luminescence; normalized to butyrate control | activation, % at 6.8 µM | 370,000 compounds, 1.8% hits;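 active = activation above a cutoff set at the mean of all screened compounds plus 3 SD, cut at about 10% in these data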;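 also: 0% = DMSO wells and 100% = sodium butyrate wells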
DAX1 inh-2 – DAX1 (NR0B1) inhibitors, primary screen, cell-based, HEK293, Gal4-DAX1, luciferase luminescence. Nuclear receptor subfamily 0 group B member 1 (Homo sapiens), P51843. HEK293 Gal4-DAX1 luciferase reporter. inhibition, % at 6.75 µM. 340,000 compounds, 0.99% hits;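 active = inhibition above the mean over all tested compounds plus 3 SD, cut at about 4.2% in these data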;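 also: 0% = DAX1-transfected cells with DMSO and 100% = empty-vector control cells with DMSO; inhibition shows as a rise in luminescence from relieved DAX1 repression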
Target sequence (P51843 207-470 limits assumed): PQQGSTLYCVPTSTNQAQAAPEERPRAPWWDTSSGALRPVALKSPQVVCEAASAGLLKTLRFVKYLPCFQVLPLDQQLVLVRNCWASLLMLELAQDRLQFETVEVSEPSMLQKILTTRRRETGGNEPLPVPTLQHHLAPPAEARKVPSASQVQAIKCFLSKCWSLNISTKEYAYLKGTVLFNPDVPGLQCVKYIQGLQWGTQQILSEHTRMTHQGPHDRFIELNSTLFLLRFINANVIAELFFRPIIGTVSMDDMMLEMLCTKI
LXR ag – LXR agonists, Gal4 luciferase reporter, confirmation, counter-screen for hcDAF-12 agonist project, cell-based, luminescence, HEK293, H. contortus campaign. shares compounds with hcDAF-12 act. HEK293 Gal4-LXR tk-luc reporter, 24 h; normalized: DMSO 0%, positive control 100%. 3,400 tested, under 10 active. activation, % at 6.8 µM;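 active = mean percent activation of the reporter above a cutoff set as the average over tested compounds plus their standard deviation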
Target sequence (P55055 whole entry, looked up, the tested form may be a part): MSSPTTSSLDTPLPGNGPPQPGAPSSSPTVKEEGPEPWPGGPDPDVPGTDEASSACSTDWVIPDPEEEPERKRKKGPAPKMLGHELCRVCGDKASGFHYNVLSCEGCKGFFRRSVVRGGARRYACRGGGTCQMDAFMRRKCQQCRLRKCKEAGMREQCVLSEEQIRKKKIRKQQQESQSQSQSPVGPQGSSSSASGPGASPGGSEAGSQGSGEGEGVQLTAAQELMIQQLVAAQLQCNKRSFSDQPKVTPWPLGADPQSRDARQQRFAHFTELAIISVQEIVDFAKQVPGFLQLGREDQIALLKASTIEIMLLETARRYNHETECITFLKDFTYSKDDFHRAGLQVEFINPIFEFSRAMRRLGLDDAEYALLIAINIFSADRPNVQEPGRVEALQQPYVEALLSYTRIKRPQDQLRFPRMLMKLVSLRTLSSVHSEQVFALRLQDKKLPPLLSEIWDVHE
hcDAF12 ag – H. contortus DAF-12 receptor agonists, confirmation, cell-based, luminescence, HEK293, lit1-tk-luc, triplicate; activation, % at 6.8 µM; shares compounds with hcDAF-12 act; HEK293 hcDAF-12 lit1-tk-luc reporter; % of Δ7-dafachronic acid response; 3,400 compounds, 61% hits;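 active = mean activation across triplicate tests above the threshold derived from the earlier primary screen, cut at about 5.5% in these data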;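 also: 0% = DMSO only wells and 100% = 3 µM Δ7-dafachronic acid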
hgDAF12 ag – H. glycines DAF-12 receptor agonists, confirmation, cell-based, luminescence, HEK293, GAL4-LBD fusion; shares compounds with hgDAF-12 ag; HEK293 GAL4-hgDAF12 luciferase reporter, agonist mode; percent of butyrate response; activation, % at 6.8 µM; 3,300 compounds, 80% hits; AID 743050, 2013;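 active = mean activation over triplicate wells above the hit cutoff derived from the earlier primary screen, cut at about 11% in these data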;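 also: 0% = DMSO low control and 100% = 2 mM sodium butyrate high control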
LXR ag 2 – LXR agonists, Gal4 luciferase reporter, confirmation, counter-screen for hgDAF-12 agonist project, cell-based, luminescence, HEK293, H. glycines campaign. AID 743051, 2013. 3,300 tested, under 10 active. activation, % at 6.8 µM. 24 h. shares compounds with hgDAF-12 ag;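 active = mean activation of the triplicate above a set limit carried over from the primary screen, none filed active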
* hit, by the source's call; · = not tested or not shown.

SMILES | hcDAF-12 act | DAX1 inh-1 | FXN GAA850 act | ssDAF12 agonist | hgDAF-12 ag | DAX1 inh-2 | LXR ag | hcDAF12 ag | hgDAF12 ag | LXR ag 2
CC(C)(C)NC(=O)C(c1ccccc1)n1c(=O)c(-c2ccco2)nc2ccccc21 (configuration not stated) | 0 | 2 | · | -1 | 0 | · | · | · | · | ·
CCN(CC(=O)Nc1c(F)cccc1F)C(=O)/C=C/c1ccc(Br)s1 | -1 | 0 | 2 | -1 | 3 | -1 | · | · | · | ·
COc1ccc(NC(=S)Nc2cc(C)ccn2)c(OC)c1 | 14* | 3 | 7 | 1.5* | 14* | 3 | 1 | 12* | 19* | 1
CC(C)c1ccc(NC(=O)c2snc3ccc(Cl)cc23)cc1 | 11* | 3.8* | 5 | 2.7* | 20* | 3 | 1 | 12* | 17* | 1
COc1ccc(C2=Nc3ccccc3N(C(=O)c3ccc4ncccc4c3)C2C(=O)NC2CCCC2)cc1 (configuration not stated) | 9.7* | 2 | · | 2.3* | 18* | · | 1 | 10* | 12* | 0
Brc1c(-c2ccccc2)nc2n1Cc1ccccc1-2 | 11* | 2 | 4 | 1.8* | 16* | 4 | 1 | 11* | 18* | 1
CC(=Nc1ccccc1)c1sc2ccccc2c1O | 20* | 2 | 5 | 2.1* | 17* | 3 | 2 | 11* | 26* | 2
Cc1c(NC(=O)C2CCCN2S(=O)(=O)c2cccc3nsnc23)cccc1C(=O)O (configuration not stated) | 0 | 0 | 0 | 0 | -1 | 0 | · | · | · | ·
COc1cc2c(c(OC)c1)C(=O)O[C@H](C)C[C@@H]1O[C@H]1CCCCC(=O)C2 | 0 | 0 | · | -1 | 1 | · | · | · | · | ·
c1csc(C2=NNC(=NC3CCCCC3)SC2)c1 | 10* | 3 | 6 | 1.5* | 17* | · | 1 | 6 | 16* | 1
Cc1cc(/C(N)=N/OC(=O)c2ccccc2Cl)no1 | 13* | 3 | 0 | 1.2* | 14* | · | 2 | 9.6* | 17* | 1
CCN(CCn1cccn1)C(=O)c1cc(COc2cc(C)ccc2C)on1 | 7.5* | 4 | 5 | 1.7* | 14* | 2 | 1 | 5 | 12* | 0
COc1cccc(NC(=O)Cn2c(=O)oc3ccccc32)c1 | -2 | 0 | -1 | -1 | 1 | 0 | · | · | · | ·
CN(C)C(=O)c1ccc(-c2cc3onc(-c4ccccc4)c3c(=O)n2C)cc1 | -1 | -1 | 3 | -1 | 1 | -2 | · | · | · | ·
Cc1ccc2oc(-c3ccccc3)c(C(=O)O)c(=O)c2c1 | 6.7* | 3 | 4 | 0 | 18* | 2 | 1 | 6.1* | 18* | 1
O=c1cc(-c2ccccc2)oc2ccc(Br)cc12 | 3 | 2 | 5 | 0 | 6 | 1 | · | · | · | ·
CCCCCCn1c(-c2ccc(Cl)cc2Cl)csc1=Nc1ccccc1 | 0 | 0 | · | 0 | 2 | · | · | · | · | ·
Cc1cccc(N2C(=O)C=CC2=O)c1 | 1 | 0 | 2 | 0 | 1 | -2 | · | · | · | ·
Cc1cnc(NC(=O)c2ccc3c(c2)OCCO3)s1 | -3 | -6 | -10 | -2 | -7 | -4 | · | · | · | ·
CCC(=O)N1CCc2cc(Br)c(S(=O)(=O)N3CCC(C(=O)NCCCOC(C)C)CC3)cc21 | -3 | 0 | · | 0 | 2 | · | · | · | · | ·
O=C(Nc1ccccc1)Nc1cnccn1 | -1 | 0 | 2 | -1 | 1 | 1 | · | · | · | ·
Cc1ccn2cc(-c3ccc(Br)cc3)nc2c1 | 12* | 3.7* | 2 | 1 | 14* | -3 | 1 | 8.4* | 13* | 1
COc1cccc(NC(=O)c2ccc3c(c2)OCO3)c1 | 7.1* | 3 | 6 | 2.8* | 14* | 0 | 1 | 8.2* | 17* | 1
COc1ccc(CN2CCC(CNC(=O)NC(C)C)CC2)cc1 | 0 | 1 | · | -1 | -3 | · | · | · | · | ·
Fc1ccccc1OCCSc1nnnn1-c1ccccc1 | 8.1* | 3 | -1 | 0 | 13* | 3 | 1 | 7.7* | 18* | 1
SMILES | hcDAF-12 act | DAX1 inh-1 | FXN GAA850 act | ssDAF12 agonist | hgDAF-12 ag | DAX1 inh-2 | LXR ag | hcDAF12 ag | hgDAF12 ag | LXR ag 2
CC(C)C(=O)Nc1nnc(COc2ccc(Cl)cc2)s1 | 0 | 0 | 5 | -1 | -1 | 3 | · | · | · | ·
N#Cc1cccc(NC(=O)OCCN2C(=O)CCC23CCC(c2ccc(Cl)cc2)CC3)c1 (configuration not stated) | -1 | 0 | · | -1 | 0 | · | · | · | · | ·
Cc1noc(C)c1C(=O)Nc1nc2ccc(S(C)(=O)=O)cc2s1 | 1 | 3 | 1 | 0 | 7 | 0 | · | · | · | ·
N/C(=N\OC(=O)c1ccc(Cl)cc1)c1cccnc1 | 1 | 3 | 4 | 0 | 2 | 2 | · | · | · | ·
O=C(Nc1nccs1)c1ccc(Cl)s1 | 0 | 1 | 4 | -1 | 6 | 0 | · | · | · | ·
Cn1c(=O)c2[nH]c(SCC(=O)N3CCN(c4cccc(C(F)(F)F)c4)CC3)nc2n(C)c1=O | -2 | -1 | · | -1 | -3 | · | · | · | · | ·
